Source: PubChem
Hits are enriched below; roughly 3.2% of the tested compounds scored in any of these assays.
Tau fluor cs – counter-screen for tau fibril formation inhibitors. Potency, µM (doses to about 57.7 µM), for the others: at the highest dose activity change, negative = decrease. AID 1463. 280,000 tested, 0.93% active. tau K18 P301L Alexa594 fluorescence, heparin fibrillization; note: potency is the fitted concentration of half-maximal effect; % is set by controls: 0 for no effect and ±100 for the full control effect; nearly all actives have a fitted effect of over 55% in size
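Human tau K18 P301L (15 uM unlabeled, 0.24 uM Alexa 594-labeled) in 100 mM sodium acetate pH 7 with 20 uM heparin, 6 hr at 37 C. ThT 30 uM added, 1 hr ambient; Alexa 594 FP and total fluorescence read at 555/632 nm.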
LMNA splice mod – changes lamin A minigene splicing in HeLa cells; 200,000 tested, 0.01% active; AID 1487; HeLa LMNA splicing GFP/RFP minigene ratio, 48 h; Potency, µM (highest dose often 46.1 µM), for the others: at the top dose ratio change, negative = inhibition, actives largely listed as inhibitors; active = well fitted inhibition curve with a large enough effect in the signal ratio, with a control signal flat, not every such curve was filed as active; inconclusive = small, poorly fitted or top-dose-only effect, or effect the other way, or a change in a side signal; the % refers to the signal ratio; note: potency is the fitted concentration of half-maximal effect; % is set by controls: 0 for no effect and ±100 for the full control effect
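S3 HeLa cells stably expressing lamin A-EGFP splicing minigene plus DsRed2, 600 cells/well, 48 h compound exposure at 37C. Laser-scanning cytometry; analysed as GFP (500-530 nm)/RFP (575-640 nm) total intensity ratio; 0.5% DMSO vehicle.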
CBFb-RUNX1 inh – CBF-beta/RUNX1 interaction disruption; Potency, µM (doses to about 59.8 µM), for the others: at the top dose activity, negative = inhibition, hits mostly inhibitors; 230,000 tested, under 10 active; AlphaScreen CBFb-His/RUNX1-biotin binding, biochemical; note: % of control where 0% means no effect
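Bead-based AlphaScreen assay; binding partners His-tagged CBF-beta and biotinylated RUNX1 at 30 nM each. Compound exposure 15 min after a 20-min protein preincubation; bead step 90 min; all steps at room temperature.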
JMJD2E inh – inhibitors of human JMJD2E histone demethylase; B2RXH2; JMJD2E catalytic domain, FDH-coupled NADH fluorescence (FDH is formaldehyde dehydrogenase); Potency, µM (doses to about 57.1 µM), for the others: at the top dose activity change, negative = inhibition, actives largely listed as inhibitors; 230,000 tested, 1.6% active; active = well fitted inhibition curve with a large enough effect, not every such curve was filed as active; inconclusive = small, poorly fitted or top-dose-only effect, or another doubt; inactive = no such curve, though single readings can be large or run the other way;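 note: potency is the fitted concentration of half-maximal effect; 0% = wells with enzyme and -100% = buffer wells without enzyme; nearly all actives have a fitted effect of over 50% in size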
Target sequence (B2RXH2 1-337 limits assumed): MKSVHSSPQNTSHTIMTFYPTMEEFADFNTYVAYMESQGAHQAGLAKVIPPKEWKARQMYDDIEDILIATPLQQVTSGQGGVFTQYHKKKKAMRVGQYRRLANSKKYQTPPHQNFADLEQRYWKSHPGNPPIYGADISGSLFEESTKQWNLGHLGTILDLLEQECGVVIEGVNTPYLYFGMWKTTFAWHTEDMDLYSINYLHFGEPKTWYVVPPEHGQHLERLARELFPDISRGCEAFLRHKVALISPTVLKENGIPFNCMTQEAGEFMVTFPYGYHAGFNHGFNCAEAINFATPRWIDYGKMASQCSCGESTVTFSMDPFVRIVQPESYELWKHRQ
Tau fibril ThT – tau fibrillization inhibition (ThT binding). Potency, µM (series often up to 57.4 µM), inactives show at the highest dose activity, negative = inhibition, most hits filed as inhibitors. 270,000 tested, 2.1% active. recombinant tau K18 P301L (four-repeat tau fragment), heparin-induced fibrillization, ThT fluorescence. AID 1460. P10636; note: potency is the fitted concentration of half-maximal effect; % is set by controls: 0 for no effect and ±100 for the full control effect; nearly all actives have a fitted effect of over 55% in size
Target sequence (P10636 561-689 P618L limits assumed): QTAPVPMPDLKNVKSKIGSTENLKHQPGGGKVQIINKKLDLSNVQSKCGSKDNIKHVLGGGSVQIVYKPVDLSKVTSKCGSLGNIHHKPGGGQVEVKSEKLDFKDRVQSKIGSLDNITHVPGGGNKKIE
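Aggregation was driven by heparin (20 uM final) acting on recombinant tau […] bearing P301L in 100 mM sodium acetate pH 7; fibrils were detected with Thioflavin T.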
Tau fibril FP – tau fibrillization inhibition (FP) | P10636 | 280,000 tested, 0.39% active | K18 P301L tau heparin fibrillization, Alexa594 FP, 6 h | Potency, µM (series often up to 57.7 µM), for the others: top-dose activity, negative = inhibition, hits mostly inhibitors; note: potency is the fitted concentration of half-maximal effect; % is set by controls: 0 for no effect and ±100 for the full control effect; nearly all actives have a fitted effect of over 55% in size
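Quantitative HTS format: compounds meet 15 uM recombinant K18 P301L tau and Alexa 594-tau tracer in 100 mM sodium acetate pH 7; 20 uM heparin triggers fibrillization at 37 C over 6 hr; FP gives the signal.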
* hit, by the source's call; ? = inconclusive; / = no result shown; ! = not confirmed by another sample; [ ] = remark or other dose. Unless noted, calls come from the whole dose curve; as a rule, active = well fitted curve in the direction sought with a large enough effect; inconclusive = small, poorly fitted or top-dose-only effect, or another doubt; inactive = no such curve, though single readings can be large; an effect the other way counts as inactive or inconclusive.

SMILES	Tau fluor cs	LMNA splice mod	CBFb-RUNX1 inh	JMJD2E inh	Tau fibril ThT	Tau fibril FP
Cc1ccc(C(=O)c2cn(CC(=O)Nc3ccc(C(C)C)cc3)c3nc(C)ccc3c2=O)cc1	-15%	?	/	/	-5%	-4%
c1ccc(NNc2ccccc2)cc1	/	/	14%[21.7 µM]	/	/	/
O=C(N/N=C/c1c(O)n(Cc2ccc(F)cc2)c(=O)[nH]c1=O)c1ccccc1O	-16%	-14%	?	25µM*	?	9%
NCCc1c[nH]c2ccc(OCc3ccccc3)cc12	13µM*[quencher]	/	-11%	?	-19%	8%
CCOC(=O)C1CCN(/C=C2/C(=O)NC(=S)N(c3ccccc3F)C2=O)CC1	2%	14%[46 µM]	1%	-3%	-7%	6%
CCOC(=O)c1ccc(N2CCN(c3ccccc3F)CC2)c(NC(=O)Nc2ccc(Cl)c(Cl)c2)c1	-19%	?	/	/	10%	?
Nc1c(C(=O)Nc2ccc(Cl)c(C(F)(F)F)c2)sc2nc3c(cc12)N1CCC3CC1	5µM*[quencher]	/	/	/	?	?
CCn1c(NN=O)nc2ccccc21	-11%	?	?	?	28µM*	-2%
CCCc1cc2c(n1Cc1ccc(C)cc1)C(C)C1CN(C(=O)c3ccccc3)C(C)(C(=O)OC)C21 (stereo not given)	-27%	/	2%	?	?	-6%
O=C(NCCSc1c(-c2ccc(F)cc2)[nH]c2ccccc12)c1ccc(S(=O)(=O)N2CCOCC2)cc1	4.5µM*[quencher]	/	/	/	-1%	-5%
O=C1NC(=O)N(Cc2ccccc2)C(=O)/C1=C/C=C/c1ccco1	-26%	/	/	-15%	10µM*	?
O=C(Nc1ccc(Br)cc1)c1ccc(Cl)c(S(=O)(=O)N2CCCCCC2)c1	?	?	/	/	9%	?
CCn1c(O)c(N=Nc2ccc(S(=O)(=O)N3CCOCC3)cc2)c(=O)n(CC)c1=S	-28%	/	-25%	9%	8.9µM*	-12%
c1ccc2c(N3CCNCC3)nsc2c1	-22%	/	1%	?	22µM*	?
Oc1ccc(Cl)cc1Cc1cc(Cl)ccc1O	11µM*[quencher]	?	0%	-4%	?	?
C/C(=N\NP(=S)(c1ccccc1)c1ccccc1)c1ccc(O)cc1O	32µM*[quencher]	/	7%	-13%	?	-3%
C[C@@H]1O[C@H](C[N+](C)(C)C)C[C@H]1O	0%	-11%	4%	2%	-1%	2%
CCOc1ccc(-c2nc(CSCC(=O)NCCc3ccc(OCC)c(OCC)c3)c(C)o2)cc1	-10%	?	/	/	?	-15%
COc1cc(OC)c(OC)cc1CN1CCc2nc(N3CCN(c4ccccc4F)CC3)ncc2C1	-4%	?	/	/	?	7%
COc1ccc(CN2C(=O)NC(=O)/C(=C\c3ccco3)C2=O)cc1	-16%	?	/	-25%	?	?
Cc1[nH]n(-c2ccccc2)c(=O)c1C(c1cccc([N+](=O)[O-])c1O)c1c(C)[nH]n(-c2ccccc2)c1=O	?	?	2%	0%	7.9µM*	-9%
S=c1[nH]c2cc(Br)cnc2[nH]1	-15%	?	14%	?	32µM*	?
N[C@@H](CCl)C(=O)O	-1%	?	-4%	-10%	-7%	3%
N/C(=N\N=C\c1ccc(O)cc1O)N[N+](=O)[O-]	-14%	20%	-9%	25µM*	?	2%
CCCCn1c(NC(=O)c2ccco2)c(C(=O)OCC)c2nc3ccccc3nc21	-26%	?	-13%	?	13µM*	16µM*
SMILES	Tau fluor cs	LMNA splice mod	CBFb-RUNX1 inh	JMJD2E inh	Tau fibril ThT	Tau fibril FP
CC(=O)C1=C(O)C2C3c4c[nH]c5cccc(c45)CC3C(C)(C)N2C1=O (stereo not given)	-15%	?	/	?	-23%	-7%
c1cc2cc(c1)C[n+]1ccc(c3ccccc31)NCc1ccc(cc1)CNc1cc[n+](c3ccccc13)C2	-18%	/	4%[21.7 µM]	18µM*	?	?
CNCCc1ccc(O)c(O)c1	-19%	?	1%	14µM*	?	-13%
CCn1nc(-c2cccs2)nc2c(=O)n(C)c(=O)nc1-2	-22%	?	?	?	18µM*	?
ClC(Cl)=C(Cl)Cl	/	/	7%[21.7 µM]	/	/	/
CCOC(=O)C1CCN(/C=C2/C(=O)NC(=O)N(c3ccc(OCC)cc3)C2=O)CC1	-19%	0%	3%	1%	14µM*	?
C=C1C(=O)O[C@@H]2C[C@@H](C)[C@@H]3C=CC(=O)[C@@]3(C)[C@@H](O)[C@H]12	8.9µM*![quencher]	/	1%	9%	3.5µM*	4µM*
CC(C)c1ccc(N=Nc2c(O)[nH]c(=O)[nH]c2=O)cc1	-10%	/	-1%	-6%	/	-8%
NCC1O[C@@H](O[C@H]2C(O)C(O[C@@H]3C(O[C@H]4OC(CO)C(O)C(O)C4N)C(N)CC(N)[C@H]3O)O[C@@H]2CO)C(N)C(O)C1O (stereo not given in full)	-9%	/	?	5%	-3%	-5%
C[C@H](CCC(=O)O)[C@H]1CC[C@@H]2[C@H]3[C@@H](CC[C@@]21C)[C@]1(C)CC[C@H](O)C[C@@H]1C[C@@H]3O	/	?	2%[21.7 µM]	2%[25.5 µM]	/	/
Cc1ccc(Cl)cc1NC(=O)Cn1c(=O)oc2cc(S(=O)(=O)N3CCCCCC3)ccc21	-3%	?	/	/	17%	?
C/C(=N\NC(=O)c1ccccc1)c1c(O)n(Cc2ccccc2)c(=O)[nH]c1=O	?	/	-2%	25µM*	/	0%
N#CSCSC#N	/	/	4%[21.7 µM]	/	/	/
C[C@H]1OC[C@@H](C[N+](C)(C)C)O1	-13%	?	8%	25µM*!	-14%	-12%
Cc1cc(C)cc(N2C(=O)NC(=O)/C(=C\c3cccn3-c3ccccc3)C2=O)c1	0%	?	-16%	6%	-18%	4%
CCN(CC)c1nc2ccccc2nc1C(=O)Nc1cccc(C(C)=O)c1	-30%	-12%[46 µM]	/	/	?	-8%
COc1ccc2c(c1)CCC1C2CC[C@@]2(C)C1CC[C@@H]2NCCCCCCN1C(=O)C=CC1=O (stereo not given in full)	-4%	-21%	11%	-1%	-13%	10%
COc1ccc(CCN2CCC(CNC(=O)c3cnn(-c4ccc(C)cc4)c3C3CCN(C(=O)OC(C)(C)C)CC3)CC2)cc1	-14%	?	/	/	-13%	-2%
CCCOP(=O)(OCCC)C(NC(=O)c1cc(OC)c(OC)c(OC)c1)c1ccccc1 (stereo not given)	-5%	?	2%	-7%	-7%	-2%
